{"source": "paper PMC5540273", "about": "(PLoS ONE, 2017)", "key": {"FLT3-autoinhibited": {"tested_on": "FLT3-autoinhibited", "conditions": "concentration: 1 μM, replicates: in singlicate; n = 1"}, "FLT3": {"tested_on": "FLT3", "conditions": "concentration: 1 μM, replicates: in singlicate, n = 1"}, "FLT4": {"tested_on": "FLT4", "conditions": "concentration: 1 μM, replicates: in singlicate, n = 1"}, "FRK": {"tested_on": "FRK", "conditions": "concentration: 1 μM, replicates: in singlicate, n = 1"}, "FYN": {"tested_on": "FYN", "conditions": "concentration: 1 μM, replicates: in singlicate, n = 1"}, "GAK": {"tested_on": "GAK", "conditions": "concentration: 1 μM, replicates: in singlicate, n = 1"}, "GCN2(Kin.Dom.2,S808G)": {"tested_on": "T1, GCN2(Kin.Dom.2,S808G)", "T1 construct": "gene EIF2AK4", "conditions": "concentration: 1 μM, replicates: in singlicate, n = 1"}, "GRK1": {"tested_on": "GRK1", "conditions": "concentration: 1 μM, replicates: in singlicate; n = 1"}, "GRK2": {"tested_on": "T2, GRK2", "T2 construct": "gene ADRBK1", "conditions": "concentration: 1 μM, replicates: in singlicate, n = 1"}, "GRK3": {"tested_on": "T3, GRK3", "T3 construct": "gene ADRBK2", "conditions": "concentration: 1 μM, replicates: in singlicate, n = 1"}, "GRK4": {"tested_on": "GRK4", "conditions": "concentration: 1 μM, replicates: in singlicate; n = 1"}, "GRK7": {"tested_on": "GRK7", "conditions": "concentration: 1 μM, replicates: in singlicate; n = 1"}, "GSK3A": {"tested_on": "GSK3A", "conditions": "concentration: 1 μM, replicates: in singlicate, n = 1"}, "GSK3B": {"tested_on": "GSK3B", "conditions": "concentration: 1 μM, replicates: in singlicate, n = 1"}, "HASPIN": {"tested_on": "T4, HASPIN", "T4 construct": "gene GSG2", "conditions": "concentration: 1 μM, replicates: in singlicate, n = 1"}, "HCK": {"tested_on": "HCK", "conditions": "concentration: 1 μM, replicates: in singlicate, n = 1"}, "HIPK1": {"tested_on": "HIPK1", "conditions": "concentration: 1 μM, replicates: in singlicate; n = 1"}, "HIPK2": {"tested_on": "HIPK2", "conditions": "concentration: 1 μM, replicates: in singlicate, n = 1"}, "HIPK3": {"tested_on": "HIPK3", "conditions": "concentration: 1 μM, replicates: in singlicate, n = 1"}, "HIPK4": {"tested_on": "HIPK4", "conditions": "concentration: 1 μM, replicates: in singlicate, n = 1"}}, "note": "Values joined by “and” are separate entries in the source; they are usually repeats but may differ in a detail not shown here. Equal entries are not always repeated. Where two headings read alike, the source gives them in different places.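 Also: KINOMEscan kinase panel screen.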"}
{"smiles": "C[C@@H](Oc1cc(-n2cnc3ccc(NC(=O)NC(C)(C)C)cc32)sc1C(N)=O)c1ccccc1Cl", "note": "[GSK346294]", "values": [{"measurement": "%Inh", "setting": "FLT3-autoinhibited", "value": 0, "unit": "%"}, {"measurement": "%Inh", "setting": "FLT3", "value": 0, "unit": "%"}, {"measurement": "%Inh", "setting": "FLT4", "value": 1, "unit": "%"}, {"measurement": "%Inh", "setting": "FRK", "value": 10, "unit": "%"}, {"measurement": "%Inh", "setting": "FYN", "value": 6, "unit": "%"}, {"measurement": "%Inh", "setting": "GAK", "value": 0, "unit": "%"}, {"measurement": "%Inh", "setting": "GCN2(Kin.Dom.2,S808G)", "value": 0, "unit": "%"}, {"measurement": "%Inh", "setting": "GRK1", "value": 0, "unit": "%"}, {"measurement": "%Inh", "setting": "GRK2", "value": 0, "unit": "%"}, {"measurement": "%Inh", "setting": "GRK3", "value": 34, "unit": "%"}, {"measurement": "%Inh", "setting": "GRK4", "value": 0, "unit": "%"}, {"measurement": "%Inh", "setting": "GRK7", "value": 0, "unit": "%"}, {"measurement": "%Inh", "setting": "GSK3A", "value": 18, "unit": "%"}, {"measurement": "%Inh", "setting": "GSK3B", "value": 21, "unit": "%"}, {"measurement": "%Inh", "setting": "HASPIN", "value": 1, "unit": "%"}, {"measurement": "%Inh", "setting": "HCK", "value": 0, "unit": "%"}, {"measurement": "%Inh", "setting": "HIPK1", "value": 9, "unit": "%"}, {"measurement": "%Inh", "setting": "HIPK2", "value": 0, "unit": "%"}, {"measurement": "%Inh", "setting": "HIPK3", "value": 26, "unit": "%"}, {"measurement": "%Inh", "setting": "HIPK4", "value": 0, "unit": "%"}]}
{"smiles": "COc1cc2c(cc1OC[C@@H](O)CO)ncc1c3ccc(C#N)cc3[nH]c21", "values": [{"measurement": "%Inh", "setting": "FLT3-autoinhibited", "value": 90, "unit": "%"}, {"measurement": "%Inh", "setting": "FLT3", "value": 97.5, "unit": "%"}, {"measurement": "%Inh", "setting": "FLT4", "value": 7, "unit": "%"}, {"measurement": "%Inh", "setting": "FRK", "value": 0, "unit": "%"}, {"measurement": "%Inh", "setting": "FYN", "value": 0, "unit": "%"}, {"measurement": "%Inh", "setting": "GAK", "value": 98.9, "unit": "%"}, {"measurement": "%Inh", "setting": "GCN2(Kin.Dom.2,S808G)", "value": 82, "unit": "%"}, {"measurement": "%Inh", "setting": "GRK1", "value": 16, "unit": "%"}, {"measurement": "%Inh", "setting": "GRK2", "value": 13, "unit": "%"}, {"measurement": "%Inh", "setting": "GRK3", "value": 0, "unit": "%"}, {"measurement": "%Inh", "setting": "GRK4", "value": 73, "unit": "%"}, {"measurement": "%Inh", "setting": "GRK7", "value": 5, "unit": "%"}, {"measurement": "%Inh", "setting": "GSK3A", "value": 0, "unit": "%"}, {"measurement": "%Inh", "setting": "GSK3B", "value": 0, "unit": "%"}, {"measurement": "%Inh", "setting": "HASPIN", "value": 91.2, "unit": "%"}, {"measurement": "%Inh", "setting": "HCK", "value": 4, "unit": "%"}, {"measurement": "%Inh", "setting": "HIPK1", "value": 94.4, "unit": "%"}, {"measurement": "%Inh", "setting": "HIPK2", "value": 98, "unit": "%"}, {"measurement": "%Inh", "setting": "HIPK3", "value": 94.2, "unit": "%"}, {"measurement": "%Inh", "setting": "HIPK4", "value": 47, "unit": "%"}]}
{"smiles": "CCCCCc1nc2c(N)ncnc2n1CCCCC", "note": "[SKF-97255]", "values": [{"measurement": "%Inh", "setting": "FLT3-autoinhibited", "value": 0, "unit": "%"}, {"measurement": "%Inh", "setting": "FLT3", "value": 0, "unit": "%"}, {"measurement": "%Inh", "setting": "FLT4", "value": 0, "unit": "%"}, {"measurement": "%Inh", "setting": "FRK", "value": 0, "unit": "%"}, {"measurement": "%Inh", "setting": "FYN", "value": 0, "unit": "%"}, {"measurement": "%Inh", "setting": "GAK", "value": 0, "unit": "%"}, {"measurement": "%Inh", "setting": "GCN2(Kin.Dom.2,S808G)", "value": 4, "unit": "%"}, {"measurement": "%Inh", "setting": "GRK1", "value": 38, "unit": "%"}, {"measurement": "%Inh", "setting": "GRK2", "value": 0, "unit": "%"}, {"measurement": "%Inh", "setting": "GRK3", "value": 6, "unit": "%"}, {"measurement": "%Inh", "setting": "GRK4", "value": 21, "unit": "%"}, {"measurement": "%Inh", "setting": "GRK7", "value": 0, "unit": "%"}, {"measurement": "%Inh", "setting": "GSK3A", "value": 0, "unit": "%"}, {"measurement": "%Inh", "setting": "GSK3B", "value": 34, "unit": "%"}, {"measurement": "%Inh", "setting": "HASPIN", "value": 2, "unit": "%"}, {"measurement": "%Inh", "setting": "HCK", "value": 26, "unit": "%"}, {"measurement": "%Inh", "setting": "HIPK1", "value": 43, "unit": "%"}, {"measurement": "%Inh", "setting": "HIPK2", "value": 0, "unit": "%"}, {"measurement": "%Inh", "setting": "HIPK3", "value": 13, "unit": "%"}, {"measurement": "%Inh", "setting": "HIPK4", "value": 1, "unit": "%"}]}
{"smiles": "CC(C)(CN)c1nc(-c2ccc(Cl)c(O)c2)c(-c2ccncc2)[nH]1.O=C(O)C(F)(F)F", "note": "[SB-477794]", "values": [{"measurement": "%Inh", "setting": "FLT3-autoinhibited", "value": 0, "unit": "%"}, {"measurement": "%Inh", "setting": "FLT3; 1 µM", "value": "0% and 29%"}, {"measurement": "%Inh", "setting": "FLT4; 1 µM", "value": "78% and 74%"}, {"measurement": "%Inh", "setting": "FRK; 1 µM", "value": "99.5% and 99.1%"}, {"measurement": "%Inh", "setting": "FYN; 1 µM", "value": "97.3% and 96.8%"}, {"measurement": "%Inh", "setting": "GAK; 1 µM", "value": "71% and 56%"}, {"measurement": "%Inh", "setting": "GCN2(Kin.Dom.2,S808G); 1 µM", "value": "14% and 0%"}, {"measurement": "%Inh", "setting": "GRK1", "value": 0, "unit": "%"}, {"measurement": "%Inh", "setting": "GRK2; 1 µM", "value": "0% and 26%"}, {"measurement": "%Inh", "setting": "GRK3; 1 µM", "value": "65% and 0%"}, {"measurement": "%Inh", "setting": "GRK4", "value": 0, "unit": "%"}, {"measurement": "%Inh", "setting": "GRK7", "value": 0, "unit": "%"}, {"measurement": "%Inh", "setting": "GSK3A; 1 µM", "value": "49% and 58%"}, {"measurement": "%Inh", "setting": "GSK3B; 1 µM", "value": "29% and 14%"}, {"measurement": "%Inh", "setting": "HASPIN; 1 µM", "value": "58% and 57%"}, {"measurement": "%Inh", "setting": "HCK; 1 µM", "value": "96.6% and 96%"}, {"measurement": "%Inh", "setting": "HIPK1", "value": 0, "unit": "%"}, {"measurement": "%Inh", "setting": "HIPK2; 1 µM", "value": "1% and 37%"}, {"measurement": "%Inh", "setting": "HIPK3; 1 µM", "value": "20% and 4%"}, {"measurement": "%Inh", "setting": "HIPK4; 1 µM", "value": "0% and 13%"}]}
{"smiles": "CN(C(=O)c1ccc(-c2cc(-c3c[nH]nc3-c3ccccn3)ccn2)cc1)C1CCOCC1", "note": "[GW810083]", "values": [{"measurement": "%Inh", "setting": "FLT3-autoinhibited", "value": 0, "unit": "%"}, {"measurement": "%Inh", "setting": "FLT3", "value": 8, "unit": "%"}, {"measurement": "%Inh", "setting": "FLT4", "value": 0, "unit": "%"}, {"measurement": "%Inh", "setting": "FRK", "value": 6, "unit": "%"}, {"measurement": "%Inh", "setting": "FYN", "value": 1, "unit": "%"}, {"measurement": "%Inh", "setting": "GAK", "value": 9, "unit": "%"}, {"measurement": "%Inh", "setting": "GCN2(Kin.Dom.2,S808G)", "value": 2, "unit": "%"}, {"measurement": "%Inh", "setting": "GRK1", "value": 10, "unit": "%"}, {"measurement": "%Inh", "setting": "GRK2", "value": 18, "unit": "%"}, {"measurement": "%Inh", "setting": "GRK3", "value": 18, "unit": "%"}, {"measurement": "%Inh", "setting": "GRK4", "value": 4, "unit": "%"}, {"measurement": "%Inh", "setting": "GRK7", "value": 0, "unit": "%"}, {"measurement": "%Inh", "setting": "GSK3A", "value": 0, "unit": "%"}, {"measurement": "%Inh", "setting": "GSK3B", "value": 4, "unit": "%"}, {"measurement": "%Inh", "setting": "HASPIN", "value": 0, "unit": "%"}, {"measurement": "%Inh", "setting": "HCK", "value": 0, "unit": "%"}, {"measurement": "%Inh", "setting": "HIPK1", "value": 22, "unit": "%"}, {"measurement": "%Inh", "setting": "HIPK2", "value": 25, "unit": "%"}, {"measurement": "%Inh", "setting": "HIPK3", "value": 0, "unit": "%"}, {"measurement": "%Inh", "setting": "HIPK4", "value": 0, "unit": "%"}]}
